In PubChem BioAssay (Tox21):
Results filed as inconclusive are left out. Calls of active or inactive are those of the source. Unless noted, the call rests on the fitted dose curve; in most records, active means well fitted curve in the direction sought with a large enough effect in the repeat runs; inconclusive means weak or mixed curves; inactive means no such curve, though single readings can be large; an effect the other way counts as inactive or inconclusive.

What was measured:
[1] = qHTS assay to identify small molecule HDAC inhibitors (AID 1259364); further: top concentration of the series differs between compounds; nearly all actives have a fitted effect of over 45% in size
Outline: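 Luminescence read after 30 min room-temperature HDAC-Glo incubation measures cellular class I/II HDAC activity. Compounds were applied for 2 hr at 37 C to HCT-116 wild-type cells seeded the day before.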

[2] = qHTS assay to identify small molecule HDAC inhibitors - cell viability counter screen (AID 1259365); further: series mostly up to about 92 µM; nearly all actives have a fitted effect of over 50% in size
Outline: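 Wild-type HCT-116 cells, 1,500/well, cultured overnight, then compound-treated 2 h at 37 C. Viability measured as ATP luminescence with CellTiter-Glo after 30 min at room temperature.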

[3] = qHTS assay to identify small molecule agonists of the sonic hedgehog signaling (Shh) pathway - cell viability counter screen (AID 1259366); further: nearly all actives have a fitted effect of over 50% in size
Outline: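 NIH/3T3-derived Gli1-Luc reporter cells, 2,000 per well, received compound after 4 h and were treated about 23 h at 37C. Viability measured in the same wells by CellTiter-Fluor fluorescence after 1 h.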

[4] = qHTS assay to identify small molecule antagonists of the sonic hedgehog signaling (Shh) pathway - cell viability counter screen (AID 1259367); further: nearly all actives have a fitted effect of over 55% in size
Outline: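 Cytotoxicity was assessed in parallel with Shh reporter activity by measuring live-cell protease fluorescence (CellTiter-Fluor) in NIH/3T3 cells stably carrying Gli1-Luc, treated with compound under conditioned medium stimulation for 23 hr plus 1 hr reagent incubation.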

[5] = qHTS assay to identify small molecule agonists of the sonic hedgehog signaling (Shh) pathway (AID 1259368; calls by dose curve;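 further: NIH/3T3-derived 3T3Gli1-Luc cells carrying a stable Gli1-driven firefly luciferase reporter; series mostly up to about 92 µM; nearly all actives have a fitted effect of over 15% in size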)
Outline: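 Luminescence was read after 30 min at room temperature with luciferase reagent. Before that, 3T3Gli1-Luc cells (NIH/3T3 clone, stable Gli1-Luc reporter; 2,000/well) were exposed to compounds for 24 hr at 37C, 5% CO2, compounds being added 4 hr post-plating.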

[6] = qHTS assay to identify small molecule antagonists of the sonic hedgehog signaling (Shh) pathway (AID 1259369; calls by dose curve; further: nearly all actives have a fitted effect of over 45% in size)
Outline: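 Antagonist mode: compound added to 3T3 Gli1-Luc cells followed by conditioned-medium stimulation, 24 h at 37 C, 5% CO2. Inhibition taken as loss of Gli1-driven luciferase luminescence.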

[7] = biological target: Estrogen receptor beta (Homo sapiens) (UniProt Q92731); test: qHTS assay to identify small molecule agonists of the estrogen receptor beta (ER-beta) signaling pathway (AID 1259377; active means well fitted activation curve with a large enough effect in the signal ratio in the repeat runs, not every such curve was filed as active; the % refers to the signal ratio)
Outline: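 ER-beta-UAS-bla HEK293T cells in medium with 2% charcoal-stripped FBS were exposed to compounds for 16 h at 37C. Beta-lactamase reporter activity was read as fluorescence after 2 h with LiveBLAzer B/G FRET substrate at room temperature.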

[8] = biological target: Estrogen receptor beta (Homo sapiens) (UniProt Q92731); test: qHTS assay to identify small molecule antagonists of the estrogen receptor beta (ER-beta) signaling pathway (AID 1259378; active means well fitted inhibition curve with a large enough effect in the signal ratio in the repeat runs, not every such curve was filed as active; the % refers to the signal ratio)
Outline: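 ER-beta-UAS-bla HEK293T (GripTite) cells in 2% charcoal-stripped FBS medium were preincubated 6 hr at 37C, dosed with compound, then stimulated with 1 nM E2 (final) for 16 hr; beta-lactamase reporter read by B/G FRET fluorescence after 2 hr substrate loading.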

[9] = qHTS assay to identify small molecule agonists of the androgen receptor (AR) signaling pathway in the presence of an antagonist - cell viability counter screen (AID 1259379);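 further: MDA-kb2 human breast cancer cells carrying an MMTV luciferase reporter; series mostly up to about 92 µM; nearly all actives have a fitted effect of over 25% in size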
Outline: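 Cytotoxicity counter-screen run in the same wells as the nilutamide-challenged (3.0 µM final) AR agonist assay in MDA-kb2 cells. Compounds tested at 15 concentrations for 16 h, 37 °C without CO2; CellTiter-Fluor fluorescence read.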

[10] = qHTS assay to identify small molecule agonists of the estrogen receptor beta (ER-beta) signaling pathway - cell viability counter screen (AID 1259380); further: nearly all actives have a fitted effect of over 30% in size
Outline: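 Cell viability counter screen: CellTiter-Glo luminescence (30 min, room temperature) measured in the same wells as the beta-lactamase readout, after 16 hr compound exposure at 37C of ER-beta-bla HEK293T cells in 2% charcoal-stripped FBS medium.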

[11] = qHTS assay to identify small molecule antagonists of the estrogen receptor beta (ER-beta) signaling pathway - cell viability counter screen (AID 1259382); further: series mostly up to about 92 µM; nearly all actives have a fitted effect of over 55% in size
Outline: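 Cytotoxicity was measured in the same wells by CellTiter-Glo luminescence after 30 min at room temperature. Cells were ER-beta-bla HEK293T in charcoal-stripped serum, given compound together with 1 nM E2 and incubated 16 h at 37C.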

[12] = biological target: Estrogen receptor (Homo sapiens) (UniProt P03372); test: qHTS assay to identify small molecule agonists of the estrogen receptor alpha (ER-alpha) signaling pathway in the presence of an antagonist (AID 1259383; calls by dose curve; further: top concentration of the series differs between compounds; nearly all actives have a fitted effect of over 15% in size)
Outline: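 Agonist-mode confirmation run in the presence of 10.0nM (final) ICI-182,780 antagonist. The reporter was ERE-driven luciferase in VM7Luc4E2 cells, grown in charcoal-stripped serum. Cells were exposed to 15-concentration compound series for 22hr, then ONE-Glo luminescence was read.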

[13] = qHTS assay to identify small molecule agonists of the estrogen receptor alpha (ER-alpha) signaling pathway in the presence of an antagonist - cell viability counter screen (AID 1259386); further: series mostly up to about 92 µM; nearly all actives have a fitted effect of over 30% in size
Outline: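 Compounds tested at 15 concentrations for 22 h at 37C alongside 10.0nM (final) ICI-182,780 antagonist, in VM7Luc4E2 cells grown in phenol red-free, charcoal-stripped medium. Viability read by CellTiter-Fluor fluorescence after 1 h reagent incubation.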

[14] = biological target: Progesterone receptor (Homo sapiens) (UniProt P06401); test: qHTS assay to identify small molecule agonists of the progesterone receptor (PR) signaling pathway (AID 1346784; calls by dose curve; further: nearly all actives have a fitted effect of over 30% in size)
Outline: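 PR-UAS-bla HEK 293T cells (beta-lactamase reporter under UAS) in 2% charcoal-stripped FBS, dosed with 23 nL compound after 6 hr, incubated 16hr at 37C. LiveBLAzer B/G FRET substrate added, fluorescence read after 2 hours.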

[15] = qHTS assay to identify small molecule antagonists of the progesterone receptor (PR) signaling pathway - cell viability counter screen (AID 1346798); further: series mostly up to about 92 µM; nearly all actives have a fitted effect of over 50% in size
Outline: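 PR-UAS-bla HEK293T cells, 3,000/well in 2% charcoal-stripped FBS medium, dosed with compounds plus R5020 agonist and incubated 16 h at 37C. Viability then measured in the same wells by CellTiter-Glo luminescence after 30 min at RT.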

[16] = qHTS assay to identify small molecule agonists of the progesterone receptor (PR) signaling pathway - cell viability counter screen (AID 1346799; calls by dose curve; further: nearly all actives have a fitted effect of over 45% in size)
Outline: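 Counter screen in the PR-UAS-bla HEK293T wells (2% charcoal-stripped FBS, 16 h compound exposure at 37 C) after the bla read. CellTiter-Glo added, 30 min at room temperature, luminescence read as cell viability.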

[17] = qHTS assay to identify small molecule antagonists of the TGF-beta/Smad signaling pathway - cell viability counter screen (AID 1346824); further: nearly all actives have a fitted effect of over 50% in size
Outline: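 SBE-bla HEK 293T cells were plated overnight at 37 C, then given compounds in DMSO plus TGF-beta1 (added as 0.25 ng/mL solution) for 5 hr. After the bla read, CellTiter-Glo was added to the same wells and luminescence read after 30 min at room temperature.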

[18] = biological target: Progesterone receptor (Homo sapiens) (UniProt P06401); test: qHTS assay to identify small molecule antagonists of the progesterone receptor (PR) signaling pathway (AID 1346795; active means well fitted inhibition curve with a large enough effect in the signal ratio in the repeat runs, not every such curve was filed as active; the % refers to the signal ratio)
Outline: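 PR-UAS-bla HEK293T cells with beta-lactamase reporter under UAS control, in 2% charcoal-stripped FBS, treated with compounds plus 1 nM promegestone (R5020, final) for 16 hr at 37C. Read-out: FRET beta-lactamase substrate fluorescence after 2 hr at room temperature.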

[19] = biological target: Thyrotropin receptor (Homo sapiens) (UniProt P16473); test: qHTS assay to identify small molecule antagonists of the thyroid stimulating hormone receptor (TSHR) signaling pathway (AID 1259385; calls by dose curve; further: nearly all actives have a fitted effect of over 20% in size)
Outline: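 TSHR-HEK293 cells were plated and held 18 h at 37C/5% CO2, then given compound plus Ro20-1724 and stimulated with TSH at 1.5 ng/mL final. After 30 min at room temperature, cAMP was detected with cAMP-d2/anti-cAMP-cryptate (1 h) by fluorescence.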

[20] = qHTS assay to identify small molecule agonists or antagonists of the thyroid stimulating hormone receptor (TSHR) signaling pathway - wild type cell line counter screen (AID 1259384; calls by dose curve)
Outline: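 Wild-type HEK293 cells were plated 18 h at 37 C/5% CO2, pin-dosed with compound plus Ro20-1724 medium, held 30 min at room temperature, then given cAMP-d2 and anti-cAMP-cryptate; fluorescence was read after 1 h. Fifteen concentrations, triplicate.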
On the % scale 0 is the no-effect control and ±100 the full control effect.

Sequence of Progesterone receptor (Homo sapiens) (P06401 whole entry, looked up): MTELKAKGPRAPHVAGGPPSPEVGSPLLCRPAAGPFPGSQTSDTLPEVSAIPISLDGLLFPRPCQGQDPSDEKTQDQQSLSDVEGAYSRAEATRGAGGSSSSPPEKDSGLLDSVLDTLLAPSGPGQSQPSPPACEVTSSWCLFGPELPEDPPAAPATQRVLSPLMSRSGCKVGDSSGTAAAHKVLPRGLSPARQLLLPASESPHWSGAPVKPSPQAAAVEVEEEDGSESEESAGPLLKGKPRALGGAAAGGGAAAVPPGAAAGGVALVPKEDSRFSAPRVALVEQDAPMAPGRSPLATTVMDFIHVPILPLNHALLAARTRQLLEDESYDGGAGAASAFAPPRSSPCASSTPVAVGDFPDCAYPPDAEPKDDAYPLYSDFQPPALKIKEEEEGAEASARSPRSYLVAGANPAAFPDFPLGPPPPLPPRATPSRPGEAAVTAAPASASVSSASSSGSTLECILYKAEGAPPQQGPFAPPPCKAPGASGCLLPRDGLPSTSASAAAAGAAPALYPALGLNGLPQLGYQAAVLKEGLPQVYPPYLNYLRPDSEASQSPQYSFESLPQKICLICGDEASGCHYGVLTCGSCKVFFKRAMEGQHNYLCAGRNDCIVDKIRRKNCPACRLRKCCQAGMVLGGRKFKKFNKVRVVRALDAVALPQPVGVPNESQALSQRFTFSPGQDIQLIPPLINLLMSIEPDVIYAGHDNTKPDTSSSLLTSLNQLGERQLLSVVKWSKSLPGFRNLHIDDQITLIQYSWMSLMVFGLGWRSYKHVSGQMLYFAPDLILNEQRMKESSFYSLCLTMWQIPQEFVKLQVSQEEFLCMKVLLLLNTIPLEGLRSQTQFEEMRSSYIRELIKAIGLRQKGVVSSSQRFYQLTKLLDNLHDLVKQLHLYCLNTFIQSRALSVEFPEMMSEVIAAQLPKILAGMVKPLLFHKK
Sequence of Estrogen receptor beta (Homo sapiens) (Q92731 whole entry, looked up): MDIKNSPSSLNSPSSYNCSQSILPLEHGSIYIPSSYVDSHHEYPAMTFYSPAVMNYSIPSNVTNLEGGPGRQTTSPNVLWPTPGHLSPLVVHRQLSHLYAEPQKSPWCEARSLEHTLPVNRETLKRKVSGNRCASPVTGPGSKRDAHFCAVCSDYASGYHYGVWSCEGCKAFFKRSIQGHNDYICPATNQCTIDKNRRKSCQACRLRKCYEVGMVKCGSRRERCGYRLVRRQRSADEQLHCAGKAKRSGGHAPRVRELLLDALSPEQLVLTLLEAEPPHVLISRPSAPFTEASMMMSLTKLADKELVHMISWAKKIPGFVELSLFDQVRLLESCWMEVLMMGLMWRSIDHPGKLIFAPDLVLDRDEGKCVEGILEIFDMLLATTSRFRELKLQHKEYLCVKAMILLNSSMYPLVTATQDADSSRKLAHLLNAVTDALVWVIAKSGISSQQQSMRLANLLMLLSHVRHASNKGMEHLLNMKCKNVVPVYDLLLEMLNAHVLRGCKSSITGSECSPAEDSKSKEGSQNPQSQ
Sequence of Estrogen receptor (Homo sapiens) (P03372 whole entry, looked up): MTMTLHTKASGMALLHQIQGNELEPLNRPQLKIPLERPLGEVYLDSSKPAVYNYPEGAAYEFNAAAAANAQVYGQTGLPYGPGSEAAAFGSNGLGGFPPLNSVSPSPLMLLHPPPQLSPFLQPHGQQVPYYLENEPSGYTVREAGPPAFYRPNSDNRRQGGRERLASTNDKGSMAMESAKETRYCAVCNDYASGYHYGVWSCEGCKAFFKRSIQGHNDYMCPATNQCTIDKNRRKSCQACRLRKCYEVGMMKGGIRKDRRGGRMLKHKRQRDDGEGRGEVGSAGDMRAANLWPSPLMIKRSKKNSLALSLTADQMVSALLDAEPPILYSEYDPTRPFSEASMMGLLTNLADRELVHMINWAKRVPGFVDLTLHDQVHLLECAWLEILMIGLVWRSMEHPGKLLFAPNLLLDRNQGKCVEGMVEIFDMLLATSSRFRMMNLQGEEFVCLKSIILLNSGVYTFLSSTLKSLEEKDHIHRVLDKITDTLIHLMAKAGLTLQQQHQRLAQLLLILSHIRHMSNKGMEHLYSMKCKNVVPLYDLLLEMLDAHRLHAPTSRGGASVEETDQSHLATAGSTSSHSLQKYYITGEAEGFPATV
Sequence of Thyrotropin receptor (Homo sapiens) (P16473 whole entry, looked up): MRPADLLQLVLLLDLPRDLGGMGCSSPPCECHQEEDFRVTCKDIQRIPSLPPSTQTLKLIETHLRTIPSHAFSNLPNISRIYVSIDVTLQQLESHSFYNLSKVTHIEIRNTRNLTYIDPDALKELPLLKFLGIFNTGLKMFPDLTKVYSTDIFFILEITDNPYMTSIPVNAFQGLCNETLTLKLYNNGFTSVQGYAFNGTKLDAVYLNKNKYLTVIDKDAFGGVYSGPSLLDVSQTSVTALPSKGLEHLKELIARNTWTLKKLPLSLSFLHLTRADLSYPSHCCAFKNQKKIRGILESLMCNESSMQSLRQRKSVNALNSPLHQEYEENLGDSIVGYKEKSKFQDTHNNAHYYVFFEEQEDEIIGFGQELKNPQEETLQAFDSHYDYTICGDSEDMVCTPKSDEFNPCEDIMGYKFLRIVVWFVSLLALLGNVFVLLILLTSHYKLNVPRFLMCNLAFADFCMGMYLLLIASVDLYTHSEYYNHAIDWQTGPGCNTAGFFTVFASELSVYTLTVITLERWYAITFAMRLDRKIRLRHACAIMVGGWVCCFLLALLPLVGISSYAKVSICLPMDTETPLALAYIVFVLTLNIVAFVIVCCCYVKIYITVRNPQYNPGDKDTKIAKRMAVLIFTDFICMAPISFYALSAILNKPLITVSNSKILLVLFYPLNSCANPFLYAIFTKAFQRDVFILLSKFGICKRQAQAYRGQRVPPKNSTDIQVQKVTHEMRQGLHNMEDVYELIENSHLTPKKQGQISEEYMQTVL

O=S1(=O)CCCC1
inactive: Potency [1] | outcome [2] | Potency [3] | Potency [4] | outcome [5] | Potency [6] | Potency [7] | outcome [8] | Potency [9] | outcome [10] | outcome [11] | outcome [12] | Potency [13] | Potency [14] | Potency [15] | Potency [16] | outcome [17]

C1CCN2C[C@@H]3C[C@@H](CN4CCCC[C@@H]34)[C@H]2C1
inactive: Potency [1] | outcome [2] | Potency [3] | Potency [4] | outcome [5] | Potency [6] | Potency [7] | outcome [8] | Potency [9] | Potency [13] | Potency [14] | Potency [18] | Potency [16] | outcome [17]

SCCSCCS
inactive: Potency [1] | outcome [2] | Potency [3] | Potency [4] | outcome [5] | Potency [6] | Potency [7] | outcome [8] | outcome [10] | outcome [11] | outcome [19] | Potency [13] | Potency [14] | Potency [18] | Potency [16] | outcome [17]

CC(=O)Nc1ccc(C)cc1
inactive: Potency [1] | outcome [2] | Potency [3] | Potency [4] | outcome [5] | Potency [6] | Potency [7] | outcome [8] | outcome [10] | outcome [11] | outcome [12] | Potency [13] | Potency [14] | Potency [18] | Potency [15] | Potency [16] | outcome [17]

O=c1[nH]c(=O)c2[nH]c(=O)[nH]c2[nH]1
inactive: activity change, negative = inhibition [1] 11.3% [at 8.39 µM] | activity change, negative = cytotoxicity [2] 0.314% [at 8.39 µM] | viability change, negative = cytotoxic [3] -3.05% [at 8.39 µM] | viability change, negative = cytotoxic [4] 0.704% [at 8.39 µM] | activity change [5] 0.435% [at 8.39 µM] | activity change, negative = inhibition [6] 16.8% [at 8.39 µM] | activation [7] -1.14% [at 8.39 µM] | activity, negative = inhibition [8] 11.9% [at 8.39 µM] | activity change, negative = cytotoxicity [10] 0.228% [at 8.39 µM] | activity change, negative = cytotoxicity [11] 3.94% [at 8.39 µM] | activation [12] 0.0928% [at 8.39 µM] | cAMP activity change [20] -3.72% [at 8.39 µM] | activity change, negative = inhibition [19] 0.717% [at 8.39 µM] | activity change, negative = cytotoxicity [13] 1.17% [at 8.39 µM] | activation [14] -0.558% [at 8.39 µM] | activity change, negative = inhibition [18] 0.247% [at 8.39 µM] | activity change, negative = cytotoxicity [15] -11.7% [at 8.39 µM] | activity change, negative = cytotoxicity [16] -1.97% [at 8.39 µM] | viability change, negative = cytotoxic [17] 2.42% [at 6.97 µM]
